Compounds with a hit are over-represented: about 4.1% of the library has one in this group of screens.
BoNT F protease = blocks Botulinum neurotoxin F light chain protease. Multiplex microsphere protease cleavage assay, flow cytometry. inhibition, % at 10 µM. 0.22% of 360,000 active; in the data active = inhibition above about 35%, passing the limit was not always enough; inconclusive = no clear call, values can overlap the other calls
MazF activator = MazEF (E. coli) toxin RNase activation; 0.32% of 350,000 active; FAM/BHQ RNA-DNA oligo cleavage fluorescence, 5 h; activation, % at 20 µM; AID 504720; P0AE70; in the data active = activation above about 50%
Target sequence (P0AE70 whole entry, looked up): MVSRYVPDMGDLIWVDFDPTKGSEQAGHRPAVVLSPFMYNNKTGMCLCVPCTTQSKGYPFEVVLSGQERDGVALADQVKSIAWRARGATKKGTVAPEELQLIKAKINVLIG
BoNT A protease = BoNT A light chain protease inhibition. multiplex microsphere protease substrate cleavage, flow cytometry. inhibition, % at 10 µM. 0.17% of 360,000 active. AID 588499
Bead autofluor = compound fluorescence in toxin protease inhibitor counterscreen; AID 624483; 3.1% of 360,000 active; fluorescence intensity (test concentration not listed); compound autofluorescence counterscreen, microsphere flow cytometry; hits give high values; in the data active = fluorescence intensity above about 16000; inconclusive = no clear call, values can overlap the other calls
VHR inh abs = DUSP3 (human) phosphatase inhibition; P51452; recombinant VHR phosphatase, pNPP absorbance; inhibition, % at 13.3 µM; 0.52% of 290,000 active; in the data active = inhibition above about 50%
Target sequence (P51452 whole entry, looked up): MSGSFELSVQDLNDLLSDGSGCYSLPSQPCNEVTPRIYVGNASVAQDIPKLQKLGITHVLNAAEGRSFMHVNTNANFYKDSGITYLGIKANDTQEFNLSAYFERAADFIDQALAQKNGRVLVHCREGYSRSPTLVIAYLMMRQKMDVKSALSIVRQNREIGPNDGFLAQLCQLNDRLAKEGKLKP
Anthrax LF inh2 = blocks Bacillus anthracis lethal factor protease; P15917; multiplex microsphere protease cleavage assay, LF; inhibition, % at 10 µM; 0.12% of 360,000 active
A number is an active result; i = inactive; ? = inconclusive; nt = no result given; ! = a repeat was not active. Rule as the data show it, unless noted: active = inhibition above about 30%; inconclusive = no clear call, values can overlap the other calls; inactive = below that.

SMILES	BoNT F protease	MazF activator	BoNT A protease	Bead autofluor	VHR inh abs	Anthrax LF inh2
Cc1ccc2[nH]c3c(c2c1)CN(C(=O)CN1c2ccc(F)cc2CCC1C)CC3 (configuration not stated)	i	i	?	21807	i	i
CCCSc1nc2sc3c(c2c(=O)[nH]1)CCN(Cc1ccccc1)C3	?	i	32	i	i	i
c1ccc(OCC2CCNCC2)nc1	i	i	i	i	i	i
CCOC(=O)C1=C(C)N(C[C@@H]2CC[C@@H](Cc3ccc(-c4ccccc4)cc3)O2)C(=O)NC1C1CC1 (some centres not stated)	i	i	i	i	nt	i
O=C(Nc1ccncc1)C1CC(=O)N(Cc2ccccc2)C1 (configuration not stated)	i	i	i	i	nt	i
Nn1c(C2CCC2)nc2cc(Cl)ccc2c1=O	i	i	i	i	i	i
COc1ccc(CCNC(=O)C(NS(=O)(=O)c2cccc3nsnc23)C(C)C)cc1OC (configuration not stated)	i	i	i	i	i	i
Cc1ccccc1CSc1nnc(NC(=O)C2COc3ccccc3O2)s1 (configuration not stated)	i	i	i	20631	i	i
Cc1c(C(=O)c2ccc(Cl)c(Cl)c2)cnc2cc3c(cc12)OCO3	i	i	i	i	54	i
CC(C)(C(=O)N1CCC1(C)C(=O)NS(=O)(=O)c1ccc(C#N)cc1)c1ccccc1 (configuration not stated)	i	nt	i	i	nt	i
CC(=O)N1CCN(Cc2ccc(Br)s2)CC1	i	i	i	22754	i	i
Cc1ccc(CNC(=O)CN(c2ccc(Cl)cc2)S(C)(=O)=O)cc1	i	i	i	i	i	i
CC(C)CNc1nc(N)c([N+](=O)[O-])c(N2CCCCCC2)n1	i	i	i	i	i	i
Nc1ccccc1C(=O)NCC1(c2ccccc2)CCCC1	i	i	i	i	i	i
C=CC[C@H](CC(=O)NCCO)C(=O)N[C@H](COC(=O)[C@@H](CC=C)Cc1ccc(F)cc1)c1ccccc1	i	i	i	i	nt	i
CNS(=O)(=O)c1cccc(C(=O)OCC(=O)N2CC(C)OC(C)C2)c1 (configuration not stated)	i	i	i	i	i	i
Cc1ccc(OCCn2cc(/C=C(\C#N)C(=O)NCC3CCCO3)c3ccccc32)cc1 (configuration not stated)	i	57	i	i	i	i
CCCCNC(=S)NNC(=O)CCn1cc(C)cn1	i	i	i	i	i	i
COc1ccc(CNC(=O)c2cc(-c3ccc(OC)c(OC)c3)on2)cc1	i	i	i	i	i	i
COc1ccc(C(CNC(=O)c2ccc(Cl)c(S(=O)(=O)N3CCCC3)c2)N2CCCC2)cc1 (configuration not stated)	i	i	i	30581	nt	i
CCOC(=O)/C(C#N)=C/c1ccc(-c2ccsc2C(=O)OC)o1	i	i	i	i	53	i
CC(C)OC(=O)c1cccnc1SCc1cc(=O)n2ccccc2n1	i	i	i	24425	i	i
COc1ccc(C)cc1S(=O)(=O)N(CC(=O)N1CCOCC1)Cc1ccccc1	i	i	i	i	i	i
O=C(Nc1cccc(-c2nc3ccccc3[nH]2)c1)c1cccc(NC(=O)c2ccco2)c1	i	66	i	i	i	i
CCn1c(CNC(=O)c2cccs2)nnc1SCC(=O)Nc1cc(Cl)ccc1C	i	i	?	21203	i	i
SMILES	BoNT F protease	MazF activator	BoNT A protease	Bead autofluor	VHR inh abs	Anthrax LF inh2
COc1ccc(C(CNC(=O)c2ccc(C)c(S(=O)(=O)N3CCOCC3)c2)N2CCCC2)cc1 (configuration not stated)	i	i	i	i	nt	i
O=C(Cn1c(=O)n(-c2ccccc2)c(=O)c2sccc21)N1CCCC1	i	i	i	23839	i	i
CC(C)C(OC(=O)c1ccco1)C(=O)NC1CCCC1 (configuration not stated)	i	i	i	i	i	i
Cc1c(C(=O)O)oc2c1C(O)CC(C)(C)C2 (configuration not stated)	i	i	i	16667!	i	i
CCOc1ccc(CCNC(=O)c2cc(C)nc3ccccc23)cc1OCC	i	i	i	i	i	i
COCC(C)NC(=O)C1CC(=O)N(CCc2ccc(F)cc2)C1 (configuration not stated)	i	i	i	i	nt	i
O=C(CC[C@H]1O[C@@H](n2ccc(=O)[nH]c2=O)[C@H](O)[C@@H]1O)N1CCN(Cc2cccc3ccccc23)CC1	i	nt	i	i	nt	i
Cc1ccc(S(=O)(=O)N(CC(=O)N2CCN(c3ccccc3F)CC2)C2CCCCC2)cc1	i	i	i	20732	i	i
Cc1ccc(C2CC(=O)N3CN(Cc4ccco4)CSC3=C2C#N)cc1 (configuration not stated)	i	i	i	20926	i	i
CC(=O)N1CCN(C(=O)c2ccc(NS(=O)(=O)c3ccc4c(c3)OCCO4)cc2)CC1	i	i	i	?	nt	i
COc1ccc(NC(=O)N(C)C[C@@H]2OCc3ccccc3-c3c(n(C)c4ccccc34)C(=O)N([C@H](C)CO)C[C@H]2C)c(OC)c1	i	i	i	i	nt	i
O=C(Nc1cccc(S(=O)(=O)C(F)(F)F)c1)[C@@H]1O[C@H](CO)[C@@H](O)[C@H]1O	i	nt	i	i	nt	i
CCN(CC)C(=O)CSc1nc2ncccc2[nH]1	i	i	?	24215	i	i
Cc1sc2ncnc(SCC(=O)NC3CCCC3)c2c1C	i	i	i	i	i	i
CCOC(=O)CC1=C(C(=O)OCC)C(c2ccc(OC)cc2OC)C(C#N)=C(N)O1 (configuration not stated)	i	i	i	i	i	i
O=c1c(-c2nnc(SCc3ccc(Cl)cc3)o2)cccn1Cc1ccccc1	i	i	i	22587	i	i
O=C(OCc1cccc(F)c1)c1ccc2c(c1)-c1ccccc1C2=O	i	i	i	22813	i	i
CCCC(=O)Nc1ccccc1NC(=O)C1CCCCC1	i	i	i	23241	i	i
COc1ccc(-c2noc(-c3ccccc3C(=O)Nc3cccnc3)n2)cc1	i	i	i	i	i	i
CC(C)CNC(=O)CSc1nc(-c2cccs2)cc(C(F)(F)F)n1	38	i	i	i	i	i
COc1ccc(NC(=O)c2ccc(S(=O)(=O)N(C)C)cc2)cc1	i	i	i	i	i	i
COc1ccc(C(=O)OCCN=C2NS(=O)(=O)c3ccccc32)cc1OC	i	i	i	21489	i	i
FC(F)(F)c1nnc2sc(-c3ccncc3)nn12	i	i	?	19007	i	i
CCCCN1C(=O)C(CC(=O)NCCN2CCOCC2)CC(C(=O)N(C)C)=C1C (configuration not stated)	i	i	i	i	nt	i
COc1ccc(C)cc1S(=O)(=O)N(CC(=O)NCc1ccc(Cl)cc1)Cc1ccccc1	i	i	i	22998	i	i
O=C(/C(=C/c1ccc(Cl)cc1)c1nc2ccccc2[nH]1)c1cccs1	i	i	i	16724	i	i
COc1ccc2ccccc2c1C1CC(=O)N2CN(C)CSC2=C1C#N (configuration not stated)	i	i	?	20088	i	i
Cn1cc(/C=C2/SC(=O)N(c3ccccc3)C2=O)c2ccccc21	i	i	i	i	i	i
O=C(NCc1ccc(F)cc1)c1noc2c1CCCCC2	i	i	i	i	i	i

Source: PubChem BioAssay
